Laboratory results as given in ChEMBL document CHEMBL1961873, “Compounds: GSK PKIS; Assays: Nanosyn kinase panel” (2012).

Tests used:
[1] = target: Fibroblast growth factor receptor 4 (Homo sapiens) (UniProt P22455); details: at 1 µM;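 further: reported figure is the averaged percent inhibition of FGFR4, from the GSK PKIS kinase screening panel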
[2] = target: Tyrosine-protein kinase Fgr (Homo sapiens) (UniProt P09769); details: at 0.1 µM
[3] = target: Tyrosine-protein kinase Fgr (Homo sapiens) (UniProt P09769); details: at 1 µM
[4] = target: Vascular endothelial growth factor receptor 1 (Homo sapiens) (UniProt P17948); details: at 0.1 µM
Chain of Vascular endothelial growth factor receptor 1 (Homo sapiens) (P17948 whole entry): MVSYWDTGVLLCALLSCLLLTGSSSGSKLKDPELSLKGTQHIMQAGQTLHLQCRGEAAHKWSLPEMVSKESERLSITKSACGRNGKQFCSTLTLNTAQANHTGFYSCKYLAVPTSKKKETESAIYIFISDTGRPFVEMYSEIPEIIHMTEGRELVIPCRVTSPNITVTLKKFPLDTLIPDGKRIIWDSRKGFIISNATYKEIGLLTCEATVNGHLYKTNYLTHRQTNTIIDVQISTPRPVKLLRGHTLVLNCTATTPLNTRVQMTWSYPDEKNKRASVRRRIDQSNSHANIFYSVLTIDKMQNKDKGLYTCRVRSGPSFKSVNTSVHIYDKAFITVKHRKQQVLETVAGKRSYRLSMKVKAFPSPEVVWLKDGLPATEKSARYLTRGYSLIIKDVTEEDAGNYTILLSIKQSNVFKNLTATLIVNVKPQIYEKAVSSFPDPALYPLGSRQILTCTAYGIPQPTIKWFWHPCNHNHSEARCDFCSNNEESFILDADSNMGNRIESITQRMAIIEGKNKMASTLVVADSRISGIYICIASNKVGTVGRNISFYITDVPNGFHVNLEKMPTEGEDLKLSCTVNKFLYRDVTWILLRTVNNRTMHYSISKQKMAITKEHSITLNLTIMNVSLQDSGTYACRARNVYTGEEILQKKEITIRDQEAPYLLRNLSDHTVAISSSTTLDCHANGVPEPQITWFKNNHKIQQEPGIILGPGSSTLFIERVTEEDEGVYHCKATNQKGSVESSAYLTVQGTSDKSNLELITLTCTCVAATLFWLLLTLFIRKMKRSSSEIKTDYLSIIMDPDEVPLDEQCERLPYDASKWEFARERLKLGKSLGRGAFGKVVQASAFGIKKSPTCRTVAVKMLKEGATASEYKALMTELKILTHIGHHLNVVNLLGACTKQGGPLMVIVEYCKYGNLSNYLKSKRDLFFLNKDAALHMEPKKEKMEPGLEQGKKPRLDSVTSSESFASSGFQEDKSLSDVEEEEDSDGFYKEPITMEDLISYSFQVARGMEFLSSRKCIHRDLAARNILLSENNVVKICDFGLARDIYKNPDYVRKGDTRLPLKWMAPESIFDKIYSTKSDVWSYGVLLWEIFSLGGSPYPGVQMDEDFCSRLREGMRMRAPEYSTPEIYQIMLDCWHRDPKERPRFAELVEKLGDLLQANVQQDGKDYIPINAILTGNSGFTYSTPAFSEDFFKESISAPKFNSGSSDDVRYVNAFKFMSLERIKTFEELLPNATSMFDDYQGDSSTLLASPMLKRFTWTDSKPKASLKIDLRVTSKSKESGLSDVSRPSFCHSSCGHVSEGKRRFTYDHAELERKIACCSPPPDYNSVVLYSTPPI

[5] = target: Vascular endothelial growth factor receptor 1 (Homo sapiens) (UniProt P17948); details: at 1 µM
[6] = target: Receptor-type tyrosine-protein kinase FLT3 (Homo sapiens) (UniProt P36888); details: at 0.1 µM
[7] = target: Receptor-type tyrosine-protein kinase FLT3 (Homo sapiens) (UniProt P36888); details: at 1 µM
[8] = system: T1, Receptor-type tyrosine-protein kinase FLT3 (Homo sapiens), P36888 [D835Y]; details: at 0.1 µM
T1 sequence (whole entry): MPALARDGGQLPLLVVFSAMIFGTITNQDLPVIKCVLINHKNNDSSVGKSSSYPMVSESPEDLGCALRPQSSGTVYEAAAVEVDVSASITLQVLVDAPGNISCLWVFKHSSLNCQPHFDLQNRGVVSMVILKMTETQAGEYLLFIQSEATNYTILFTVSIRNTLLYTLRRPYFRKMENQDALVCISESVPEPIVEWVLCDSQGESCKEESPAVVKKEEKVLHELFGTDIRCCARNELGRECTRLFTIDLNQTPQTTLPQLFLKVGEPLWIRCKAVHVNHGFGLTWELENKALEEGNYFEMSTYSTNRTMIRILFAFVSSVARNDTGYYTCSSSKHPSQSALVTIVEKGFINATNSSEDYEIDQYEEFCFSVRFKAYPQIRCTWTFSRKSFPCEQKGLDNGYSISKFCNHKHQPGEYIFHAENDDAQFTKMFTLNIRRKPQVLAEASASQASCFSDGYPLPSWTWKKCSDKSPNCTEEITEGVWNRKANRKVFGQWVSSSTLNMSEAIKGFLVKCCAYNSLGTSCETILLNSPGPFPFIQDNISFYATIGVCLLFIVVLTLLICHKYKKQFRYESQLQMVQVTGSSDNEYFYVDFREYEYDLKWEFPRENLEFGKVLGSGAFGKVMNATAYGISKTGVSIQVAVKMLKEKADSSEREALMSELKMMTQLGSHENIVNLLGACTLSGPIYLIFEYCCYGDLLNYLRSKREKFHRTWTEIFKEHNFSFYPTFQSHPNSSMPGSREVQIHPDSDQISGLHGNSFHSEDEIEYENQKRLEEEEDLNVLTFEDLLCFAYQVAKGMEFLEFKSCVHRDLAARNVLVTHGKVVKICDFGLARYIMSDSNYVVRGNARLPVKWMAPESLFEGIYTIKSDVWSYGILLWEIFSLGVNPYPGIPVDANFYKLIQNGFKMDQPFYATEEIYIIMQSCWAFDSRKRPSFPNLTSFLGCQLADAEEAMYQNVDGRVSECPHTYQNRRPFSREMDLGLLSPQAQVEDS

[9] = target: Non-receptor tyrosine-protein kinase TYK2 (Homo sapiens) (UniProt P29597); details: at 1 µM;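 further: values are mean percent inhibition of TYK2 kinase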
[10] = target: T2, Tyrosine-protein kinase receptor TYRO3 (Homo sapiens) (UniProt Q06418); details: at 0.1 µM
T2 sequence (whole entry): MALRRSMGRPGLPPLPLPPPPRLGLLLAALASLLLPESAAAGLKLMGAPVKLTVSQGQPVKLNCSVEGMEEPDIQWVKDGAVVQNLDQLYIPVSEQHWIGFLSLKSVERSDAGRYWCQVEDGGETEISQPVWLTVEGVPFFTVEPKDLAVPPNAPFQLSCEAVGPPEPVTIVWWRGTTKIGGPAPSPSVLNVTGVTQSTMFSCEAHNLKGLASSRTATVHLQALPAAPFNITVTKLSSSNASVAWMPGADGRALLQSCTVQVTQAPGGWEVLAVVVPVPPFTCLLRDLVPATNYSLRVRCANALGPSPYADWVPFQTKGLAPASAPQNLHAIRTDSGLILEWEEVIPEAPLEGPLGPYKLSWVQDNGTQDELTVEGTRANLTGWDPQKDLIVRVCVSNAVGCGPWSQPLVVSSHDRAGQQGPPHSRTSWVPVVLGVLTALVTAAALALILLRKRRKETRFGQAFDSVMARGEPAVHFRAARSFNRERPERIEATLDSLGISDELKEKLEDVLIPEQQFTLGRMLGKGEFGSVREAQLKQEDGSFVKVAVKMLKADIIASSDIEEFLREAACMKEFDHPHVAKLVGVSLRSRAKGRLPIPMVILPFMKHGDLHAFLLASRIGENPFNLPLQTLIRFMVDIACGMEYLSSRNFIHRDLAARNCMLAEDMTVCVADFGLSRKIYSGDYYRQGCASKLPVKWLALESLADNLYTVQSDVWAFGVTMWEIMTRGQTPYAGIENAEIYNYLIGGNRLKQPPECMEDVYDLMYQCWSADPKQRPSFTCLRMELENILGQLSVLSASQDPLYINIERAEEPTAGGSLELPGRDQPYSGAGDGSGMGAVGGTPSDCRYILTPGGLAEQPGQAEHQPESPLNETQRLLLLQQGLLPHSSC

[11] = target: T2, Tyrosine-protein kinase receptor TYRO3 (Homo sapiens); details: at 1 µM
[12] = target: Tyrosine-protein kinase Yes (Homo sapiens) (UniProt P07947); details: at 0.1 µM
Chain of Tyrosine-protein kinase Yes (Homo sapiens) (P07947 2-543 limits assumed): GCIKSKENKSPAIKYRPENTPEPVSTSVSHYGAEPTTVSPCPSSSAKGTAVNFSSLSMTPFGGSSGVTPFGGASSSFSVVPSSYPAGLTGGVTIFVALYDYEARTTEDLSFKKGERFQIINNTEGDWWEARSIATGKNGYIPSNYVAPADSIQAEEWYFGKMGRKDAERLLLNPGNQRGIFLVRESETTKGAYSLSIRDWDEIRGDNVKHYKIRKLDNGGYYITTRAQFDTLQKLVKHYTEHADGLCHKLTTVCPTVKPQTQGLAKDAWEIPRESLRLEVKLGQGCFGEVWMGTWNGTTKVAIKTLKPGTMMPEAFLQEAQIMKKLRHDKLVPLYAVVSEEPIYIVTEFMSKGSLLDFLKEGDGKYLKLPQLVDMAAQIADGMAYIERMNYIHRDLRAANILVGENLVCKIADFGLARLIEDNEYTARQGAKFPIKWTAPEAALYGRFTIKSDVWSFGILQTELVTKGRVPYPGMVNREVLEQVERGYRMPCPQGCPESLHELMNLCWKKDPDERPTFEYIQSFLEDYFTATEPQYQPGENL

[13] = target: Tyrosine-protein kinase Yes (Homo sapiens) (UniProt P07947); details: at 1 µM
[14] = target: T3, Tyrosine-protein kinase ZAP-70 (Homo sapiens) (UniProt P43403); details: at 0.1 µM
T3 sequence (whole entry): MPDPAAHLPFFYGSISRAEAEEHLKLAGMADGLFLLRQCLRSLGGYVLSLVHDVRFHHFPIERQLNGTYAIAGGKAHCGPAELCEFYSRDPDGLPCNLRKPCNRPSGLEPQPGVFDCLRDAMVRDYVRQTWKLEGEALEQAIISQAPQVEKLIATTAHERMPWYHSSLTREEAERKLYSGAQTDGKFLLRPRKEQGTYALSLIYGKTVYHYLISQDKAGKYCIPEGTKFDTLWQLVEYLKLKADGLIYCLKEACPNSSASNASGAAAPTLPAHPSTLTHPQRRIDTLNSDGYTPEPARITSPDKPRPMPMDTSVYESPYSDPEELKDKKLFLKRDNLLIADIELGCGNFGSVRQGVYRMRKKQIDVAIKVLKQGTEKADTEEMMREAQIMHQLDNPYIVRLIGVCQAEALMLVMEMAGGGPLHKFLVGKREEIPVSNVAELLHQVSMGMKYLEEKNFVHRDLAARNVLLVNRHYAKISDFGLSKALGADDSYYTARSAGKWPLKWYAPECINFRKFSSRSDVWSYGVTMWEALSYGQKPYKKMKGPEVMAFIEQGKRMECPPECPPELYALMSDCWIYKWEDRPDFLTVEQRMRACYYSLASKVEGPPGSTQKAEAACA

[15] = target: T3, Tyrosine-protein kinase ZAP-70 (Homo sapiens); details: at 1 µM
[16] = target: Serine/threonine-protein kinase B-raf (Homo sapiens) (UniProt P15056); details: at 0.1 µM
Chain of Serine/threonine-protein kinase B-raf (Homo sapiens) (P15056 whole entry): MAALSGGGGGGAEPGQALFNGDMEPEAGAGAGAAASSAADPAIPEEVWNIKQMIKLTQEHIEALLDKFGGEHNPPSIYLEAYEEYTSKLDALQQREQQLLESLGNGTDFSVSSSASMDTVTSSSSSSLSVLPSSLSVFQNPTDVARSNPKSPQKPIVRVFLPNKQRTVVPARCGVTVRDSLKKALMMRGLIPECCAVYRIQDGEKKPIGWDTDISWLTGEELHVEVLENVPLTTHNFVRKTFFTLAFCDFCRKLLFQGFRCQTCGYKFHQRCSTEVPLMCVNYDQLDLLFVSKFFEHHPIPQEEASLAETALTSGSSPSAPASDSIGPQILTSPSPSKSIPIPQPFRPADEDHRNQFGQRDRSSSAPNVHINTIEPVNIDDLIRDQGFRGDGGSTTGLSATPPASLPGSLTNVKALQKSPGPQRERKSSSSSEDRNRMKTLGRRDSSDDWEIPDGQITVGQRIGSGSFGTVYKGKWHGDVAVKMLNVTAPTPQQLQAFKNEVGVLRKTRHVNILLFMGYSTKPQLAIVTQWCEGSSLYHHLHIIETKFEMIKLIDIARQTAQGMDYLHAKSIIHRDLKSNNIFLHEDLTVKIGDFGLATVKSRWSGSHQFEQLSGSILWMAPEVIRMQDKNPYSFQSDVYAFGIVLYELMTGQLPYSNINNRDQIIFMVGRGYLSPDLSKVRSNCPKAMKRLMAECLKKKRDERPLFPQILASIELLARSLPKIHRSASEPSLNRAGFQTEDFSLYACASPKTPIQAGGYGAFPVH

[17] = target: Serine/threonine-protein kinase B-raf (Homo sapiens) (UniProt P15056); details: at 1 µM
[18] = system: Serine/threonine-protein kinase B-raf (Homo sapiens), P15056 [V600E]; details: at 0.1 µM
Chain of Serine/threonine-protein kinase B-raf (Homo sapiens), P15056 [V600E] (P15056 whole entry V600E): as the sequence (P15056 whole entry) above, with V600E counted along it

[19] = system: Serine/threonine-protein kinase B-raf (Homo sapiens), P15056 [V600E]; details: at 1 µM
[20] = target: RAF proto-oncogene serine/threonine-protein kinase (Homo sapiens) (UniProt P04049); details: at 0.1 µM;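 further: values are mean CRAF kinase inhibition from profiling of the GSK Published Kinase Inhibitor Set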
Chain of RAF proto-oncogene serine/threonine-protein kinase (Homo sapiens) (P04049 whole entry): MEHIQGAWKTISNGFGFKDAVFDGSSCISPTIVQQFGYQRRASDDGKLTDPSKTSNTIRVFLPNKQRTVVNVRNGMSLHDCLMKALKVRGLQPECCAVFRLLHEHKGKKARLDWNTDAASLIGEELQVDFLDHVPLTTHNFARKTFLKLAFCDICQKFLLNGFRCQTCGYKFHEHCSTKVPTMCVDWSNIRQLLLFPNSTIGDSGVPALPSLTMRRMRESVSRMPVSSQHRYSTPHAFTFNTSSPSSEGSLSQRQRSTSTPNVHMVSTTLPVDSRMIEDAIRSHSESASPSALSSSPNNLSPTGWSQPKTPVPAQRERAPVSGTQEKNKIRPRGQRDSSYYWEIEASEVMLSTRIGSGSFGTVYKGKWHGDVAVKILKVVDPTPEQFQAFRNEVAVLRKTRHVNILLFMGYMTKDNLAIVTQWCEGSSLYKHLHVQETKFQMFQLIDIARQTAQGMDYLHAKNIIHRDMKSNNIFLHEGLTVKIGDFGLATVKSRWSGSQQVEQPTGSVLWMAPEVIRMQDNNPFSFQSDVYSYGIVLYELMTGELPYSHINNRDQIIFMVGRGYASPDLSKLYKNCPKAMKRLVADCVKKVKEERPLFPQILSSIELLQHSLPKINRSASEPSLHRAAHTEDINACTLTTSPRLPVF

Chain of Fibroblast growth factor receptor 4 (Homo sapiens) (P22455 22-802 limits assumed): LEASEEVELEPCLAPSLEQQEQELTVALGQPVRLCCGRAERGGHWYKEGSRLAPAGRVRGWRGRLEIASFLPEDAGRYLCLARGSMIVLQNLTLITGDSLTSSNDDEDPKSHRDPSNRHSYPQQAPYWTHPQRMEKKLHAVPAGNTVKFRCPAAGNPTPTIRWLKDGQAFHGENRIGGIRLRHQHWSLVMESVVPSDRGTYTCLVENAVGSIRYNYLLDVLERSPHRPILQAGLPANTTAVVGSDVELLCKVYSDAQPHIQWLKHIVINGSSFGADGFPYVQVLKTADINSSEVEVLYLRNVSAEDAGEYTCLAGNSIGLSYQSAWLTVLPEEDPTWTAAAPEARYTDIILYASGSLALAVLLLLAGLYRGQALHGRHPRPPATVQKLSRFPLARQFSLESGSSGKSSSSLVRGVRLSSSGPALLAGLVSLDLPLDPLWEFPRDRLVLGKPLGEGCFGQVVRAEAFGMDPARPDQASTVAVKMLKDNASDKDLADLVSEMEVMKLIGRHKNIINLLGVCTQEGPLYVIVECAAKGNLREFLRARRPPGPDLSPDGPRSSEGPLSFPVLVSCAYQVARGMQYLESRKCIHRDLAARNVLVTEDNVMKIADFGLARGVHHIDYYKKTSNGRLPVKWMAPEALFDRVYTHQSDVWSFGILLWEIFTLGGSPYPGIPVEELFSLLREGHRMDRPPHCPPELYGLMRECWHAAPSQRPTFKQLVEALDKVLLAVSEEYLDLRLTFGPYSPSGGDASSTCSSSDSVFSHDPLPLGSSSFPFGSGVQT
Chain of Tyrosine-protein kinase Fgr (Homo sapiens) (P09769 2-529 limits assumed): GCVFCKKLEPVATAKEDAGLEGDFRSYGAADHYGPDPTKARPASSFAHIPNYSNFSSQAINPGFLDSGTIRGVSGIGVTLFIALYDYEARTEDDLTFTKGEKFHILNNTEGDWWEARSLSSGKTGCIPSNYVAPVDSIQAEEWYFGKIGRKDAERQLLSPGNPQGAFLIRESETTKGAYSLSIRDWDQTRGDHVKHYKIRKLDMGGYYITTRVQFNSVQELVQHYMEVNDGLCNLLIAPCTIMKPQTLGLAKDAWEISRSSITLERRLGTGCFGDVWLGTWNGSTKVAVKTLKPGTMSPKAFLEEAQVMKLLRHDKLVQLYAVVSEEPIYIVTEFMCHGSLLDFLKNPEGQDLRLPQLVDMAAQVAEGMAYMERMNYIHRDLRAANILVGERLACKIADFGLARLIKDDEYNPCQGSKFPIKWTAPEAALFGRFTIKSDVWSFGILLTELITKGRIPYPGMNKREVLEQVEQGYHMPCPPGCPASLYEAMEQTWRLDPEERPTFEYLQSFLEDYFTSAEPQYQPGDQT

Structure (SMILES)	inhibition [1]	inhibition [2]	inhibition [3]	inhibition [4]	inhibition [5]	inhibition [6]	inhibition [7]	inhibition [8]	inhibition [9]	inhibition [10]	inhibition [11]	inhibition [12]	inhibition [13]	inhibition [14]	inhibition [15]	inhibition [16]	inhibition [17]	inhibition [18]	inhibition [19]	inhibition [20]
Cc1ccc(C(=O)NC2CCCCC2)cc1-c1ccc(C(=O)NCC2CC2)cc1	2.89%	2.07%	5.25%	2.97%	2.09%	0.22%	-0.64%	-1.58%	-2.34%	1.42%	-0.08%	1.31%	1.09%	2.48%	6.15%	3.92%	3.21%	3.15%	3.03%	4.27%
COc1ccc2cc(-c3c(-c4ccncc4)nc(-c4ccc([S+](C)[O-])cc4)n3C)ccc2c1 (stereo not given)	1.73%	1.14%	6.14%	-2.5%	-1.05%	1.98%	1.93%	-0.4%	-4.84%	0.64%	0.86%	2.16%	8.42%	1.94%	2.34%	3.84%	5.05%	4.92%	4.5%	0.38%
Fc1cccc(COc2ccc(Nc3ncnc4cc(-c5ccc[nH]5)sc34)cc2Cl)c1	-3.31%	3.74%	11%	-0.98%	1.18%	-0.44%	2.33%	2.49%	0.5%	2.87%	3.81%	2.17%	9.41%	-0.46%	-0.93%	3.64%	2.48%	3.55%	2.69%	5.88%
CN(C)c1cc2c(Nc3ccc4nc(Cc5ccccc5)[nH]c4c3)ncnc2cn1	13.5%	17.2%	42.2%	3.21%	11.2%	0.49%	0.52%	-0.65%	-7.84%	3.2%	4.25%	9.2%	37%	6.34%	12.4%	7.82%	7.35%	7.73%	11.2%	-7.41%
CCCN1CCC(Oc2cc(Nc3nc(Nc4cccc(F)c4C(N)=O)c4cc[nH]c4n3)c(OC)cc2Cl)CC1	1.48%	0.61%	4.19%	-0.02%	2.7%	0.23%	2.55%	-3.12%	0.45%	-0.27%	1.14%	1.16%	1.57%	-1.5%	0.24%	2.31%	24.1%	1.35%	23.7%	-1.14%
COC(=O)Nc1nc2cc(Oc3ccc(NC(=O)Nc4cccc(C(=O)O)c4)cc3)ccc2[nH]1	-1.22%	3.78%	6.34%	3.38%	8.22%	1.16%	5.75%	3.31%	-0.42%	0.5%	3.17%	0%	2.43%	-4.68%	-4.2%	-0.5%	-1.69%	-0.53%	-0.73%	-0.09%
O=C1NC(=O)C(N2CCc3ccccc32)=C1c1ccc(Cl)cc1	1.44%	2.39%	8.07%	1.82%	5.14%	2.06%	5.05%	-2.14%	-4.27%	3.4%	3.19%	0.13%	1.35%	3.14%	4.58%	6%	7.8%	6.55%	6.79%	0.98%
N#Cc1c(NC(=O)c2cccc3ccccc23)sc2c1CCCC2	-0.35%	1.53%	5.24%	-0.49%	0.41%	2.28%	2.23%	3.1%	-3.92%	2.98%	2.06%	3.08%	2.43%	2.19%	4.42%	4.29%	5.63%	4.43%	5.4%	-0.45%
COc1ccccc1Nc1ncc(-c2ccccc2)o1	0.7%	5.21%	12.1%	4.3%	16.4%	61%	87.2%	5.09%	-0.92%	1.91%	2.12%	2.01%	6.48%	0.73%	4.36%	6.58%	7.19%	4.73%	3.58%	3.32%
CCCN1CCC=C(c2ccc(Nc3nc(Nc4ccccc4C(N)=O)c4cc[nH]c4n3)c(C)c2)C1	1.82%	-0.56%	4.71%	-0.55%	5.76%	6.74%	9.96%	3.17%	-1.46%	0.75%	9.79%	1.14%	5.4%	5.54%	27.4%	8.31%	33.4%	7.56%	28.2%	5.61%
CCn1c(-c2nonc2N)nc2c(C#CC(C)(C)O)nc(OC[C@@H](N)c3ccccc3)cc21	0.19%	5%	10.2%	5.16%	33.9%	-0.98%	-0.75%	-1.79%	0.35%	-0.52%	0.45%	0.68%	0.4%	-0.65%	-0.38%	-0.61%	3.45%	-0.86%	3.32%	-1.41%
NS(=O)(=O)c1ccc(N/N=C2\C(=O)Nc3ccc(C(=O)NCCc4c[nH]cn4)cc32)cc1	2.39%	4.54%	19.1%	2.21%	10.7%	7.03%	23.4%	8.84%	0.3%	5.07%	21.7%	2.67%	11.8%	1.45%	5.13%	7%	16.5%	6.04%	15.9%	-2.7%
Cc1nnc(-c2ccc(C)c(-c3ccc(C(=O)Nc4cccc(C#N)c4)cc3)c2)o1	0.88%	4.67%	5.11%	-0.39%	1.58%	-0.61%	1.58%	0.86%	-1.12%	1.94%	1.98%	1.42%	5.81%	2.77%	3.12%	3.86%	3.97%	3.34%	3.85%	-4.37%
